Results on 108 molecules are retold here after ChEMBL document CHEMBL4513216, “Probing the Open Global Health Chemical Diversity Library for Multistage-Active Starting Points for Next-Generation Antimalarials” (ACS Infect Dis, 2020).

Molecules are shown by their SMILES. About 8,600 (12%) of roughly 69,000 compounds showed an effect of 50% or more. This excerpt belongs to a sample that is enriched for strong results.

This experiment concerns Plasmodium berghei. Put plainly: Screen against P. berghei liver stage (PbLuc), transformed with Luciferase, at 10uM. The class given is functional, HepG2. The settings on record: tested at 10 uM.
Take `O=C(N[C@@H]1CN(Cc2c[nH]nc2-c2ccccc2)C[C@H]1O)c1cc[nH]n1`: the INHIBITION is -3.182%. The result for `CN(Cc1ccc(Cl)s1)C(=O)COc1cccc(C(N)=O)c1` reads -19%; that for `CN1CCN(C2CCN(Cc3noc(C(C)(C)C)n3)CC2)C1=O`, -21.5%; that for `O=C(Nc1ccc(F)cc1)N1C[C@@H]2C[C@H](C(=O)N3CCCC3)[C@H](C1)O2`, 7.67%.

For `CCn1cnnc1CNC(=O)N1CCN(Cc2ccsc2)CC1`, the INHIBITION came out at -63.3%. The result for `CN1CCC(Cc2noc(-c3cccc4c3OCC4)n2)CC1` reads 34.5%; that for `CCOc1cc2c(cc1CN1CCC3(CCCNC3=O)C1)CCC2` (stereo not drawn), 41.2%.

`O=C(NC(c1ccccc1)c1cccnc1)C1CC1` (stereo not drawn): the INHIBITION is reported as 25.8%.

Regarding `CC(C)COC(C)C(=O)NCc1ccc(Cn2ccnc2)cc1` (stereo not drawn), the INHIBITION came to 58.3%. Consider `O=C1CNc2ncnc(Nc3cnn(Cc4ccccc4F)c3)c2N1`, for which the INHIBITION is listed as 33.5%.

For `Cc1ncnc2c1CCN(C(=O)c1ccnnc1)CC2`, the INHIBITION came to 60.1%. As to `COc1ncccc1N(C)C(=O)Cn1cc(-c2ccccc2)nn1`, the INHIBITION is listed as 4.34%. The result for `COC(=O)c1cccc(C(=O)N2CCN(C(=O)N(C)C)CC2(C)C)c1` reads 68.6%; that for `CN1CCCN(S(=O)(=O)c2cccc(C(=O)N3CCCCCC3)c2)CC1`, 36%; that for `Cc1ccc(CN2C[C@H](OCCN(C)C)[C@H]3OCCC[C@H]32)o1`, -102%.

Consider `CCCC(=O)NC1CCN(c2ccccc2S(=O)(=O)CC)CC1`, for which the INHIBITION is listed as 58.5%. The result for `Cc1cc(C)n(CCCN(C)Cc2cn[nH]c2-c2ccc(F)cc2)n1` reads 14%; that for `COc1ccc(CCCNCc2c(C)nn(C)c2N(C)C)cc1OC`, 45.7%. The result for `O=c1c2sccc2nc2n1CCN(Cc1ccc(F)c(F)c1)CC2` reads 31.6%; that for `Cc1cc(C(F)(F)F)nc(C2CCCN2S(C)(=O)=O)n1` (stereo not drawn), 20.2%. In the case of `CC1(c2ccccc2)CCCN(Cc2nnc(-c3cccnc3)o2)C1` (stereo not drawn), the INHIBITION is on record as 5.91%. With `CC(C)c1nnc2n1CCN(CCC(=O)Nc1sccc1C#N)C2`, the INHIBITION worked out at 5.7%.

Take `Cc1cnc(N2CCC3(CCCN3C(=O)c3ccco3)CC2)nc1`: the INHIBITION came out at 60.5%. On to `COCc1nc(C(=O)NS(=O)(=O)c2ccc(Cl)cc2F)cs1`, for which the INHIBITION was found to be -64.25%.

Regarding `Cc1nc2c(c(N3CCCOCC3)n1)CCN(c1nccs1)CC2`, the INHIBITION came out at 41.1%.

`CC(C)CC(CNC(=O)NCc1cc[nH]n1)N1CCOCC1` (stereo not drawn): the INHIBITION is 52%.

With `CN1CCC(c2n[nH]c(=O)n2CC2CCCCC2)CC1`, the INHIBITION is 40.6%.

With `CN(Cc1cccc(F)c1)C(=O)CN1CCOC(Cn2cccn2)C1` (stereo not drawn), the INHIBITION came out at -14.8%. The result for `O=C(NCc1cc[nH]n1)NCC(O)c1ccccc1F` (stereo not drawn) reads 7.12%; that for `Cc1cc(O)c(OCC(=O)Nc2nc3c(s2)CCCCC3)cn1`, 54.9%; that for `COCC(=O)N1Cc2c(-c3cccc(C)c3)nc(N)nc2C1C` (stereo not drawn), -24.1%. On to `CC(C)N1C(=O)CO[C@H]2CCN(C(=O)c3ccc4c(c3)CCC4)CC[C@@H]21`, for which the INHIBITION was 20.105%. Regarding `CC(C(=O)Nc1ccnn1C(C)C)N1CCN(Cc2ccccc2)CC1` (stereo not drawn), the INHIBITION is -8.07%.

Take `COc1c(CNCc2ccc(OCC(N)=O)cc2)c(C)nn1C`: the INHIBITION is 35.9%.

For `CNC(=O)C1(c2cnccn2)CCCN1C(=O)c1cccc(F)c1` (stereo not drawn), the INHIBITION was 1.5%.

`CC(=O)NCCn1ccc(-c2ccccn2)n1`: the INHIBITION is -13%. As for `CN(C)C(=O)CNC(=O)c1ccc(Cl)cc1F`, the INHIBITION was -12.6%. As for `CN1C[C@@H](COCC2CC2)[C@H]2CCN(Cc3ccco3)CC[C@H]2C1=O`, the INHIBITION turned out to be 46.7%. Take `CSCc1ccc(CNCCN2CCOCC2)o1`: the INHIBITION was found to be 15.6%. As for `CCCc1n[nH]c(C2CN(C(=O)c3ccc4c(c3)COC4)CCO2)n1` (stereo not drawn), the INHIBITION came to 15.5%. Consider `COc1cccc2c1OCC(Cc1cc(C(N)=O)ccn1)C2` (stereo not drawn), for which the INHIBITION is on record as 38%. For the molecule `Cc1cc2[nH]c(=O)c(=O)[nH]c2cc1S(=O)(=O)NC1CCC(C)CC1` (stereo not drawn), the INHIBITION is listed as 23%. With `CN1CCCCC(C2CCN(S(=O)(=O)c3cn(C)cn3)CC2)C1=O` (stereo not drawn) the figure was -23.4%. Regarding `COc1ccc(-c2noc(CN3CCN(c4cnccn4)CC3)n2)cc1`, the INHIBITION is given as 47%. `CC(Nc1cccc2c1OCCO2)C(=O)Nc1ccc(Cl)cc1` (stereo not drawn): the INHIBITION is -10.3%. With `CC(=O)N1CCC(c2ccnc(Nc3cncnc3)n2)C1` (stereo not drawn) the figure was 42.6%; with `COCC(=O)Nc1nnc2n(Cc3cccc(OC)c3)[nH]c(C)c1-2`, -14.8%; with `O=C(NCc1cccc(F)c1)Nc1ccn(CCN2CCOCC2)n1`, 40.5%.

Consider `CN1CC=C(c2noc(CCC(=O)N3CCCC3)n2)CC1`, for which the INHIBITION worked out at 41.6%. Take `Cc1cc(N2CCC(n3cc(CCCO)nn3)CC2)ccn1`: the INHIBITION is 41%. As to `O=c1ccc2c(n1Cc1cccnc1)CCN(CC1CCOC1)CC2` (stereo not drawn), the INHIBITION was determined as -5.63%. The result for `COc1cc(N2CCC3(CCN(Cc4csc(C)n4)C3)CC2)ncn1` reads 55.7%; that for `CN(CCO)CC1COCCN1C(=O)CCC1CCCC1` (stereo not drawn), 39.3%. On to `NC(=O)c1ccc2c(c1)nc1n2CCN(Cc2cccnc2)C1`, for which the INHIBITION was 54%. Regarding `Cc1ccccc1NS(=O)(=O)c1cc2c(c(C(=O)O)c1)OCCO2`, the INHIBITION was 35.3%. As for `Nc1cc2c(nn1)CCN(C(=O)c1cccc3c1OCO3)C2`, the INHIBITION is given as -16%.

Regarding `O=C(CCN1CCCC1)N1CC[C@@H](c2ccc3ccccc3c2)[C@H](O)C1`, the INHIBITION came out at 52.2%.

Regarding `CN(C)Cc1ccc(CNC(=O)NCC2(C)CCCS2)cc1` (stereo not drawn), the INHIBITION turned out to be 49.3%. With `O=C(c1ccncc1)N1CC[C@@H](O)[C@@H](O)[C@H](N2CCC(F)(F)CC2)C1`, the INHIBITION amounted to 27.8%. For the molecule `Cc1nc(C)n(CC2CCCN(c3ncnc4sccc34)C2)n1` (stereo not drawn), the INHIBITION is on record as 72.9%.

As to `O=C(c1ccnnc1)N1CCO[C@H]2[C@H](Oc3cccnc3)CC[C@@H]21`, the INHIBITION was found to be 13.7%.

With `O=C(C1CC1)N1CC2(CCNCC2)C1`, the INHIBITION came out at -1.12%. `CC(CO)Nc1ccc(-c2nc(Cc3ccc(F)cc3)no2)cn1` (stereo not drawn): the INHIBITION is -37.6%.

With `COc1c(CNC2(c3noc(C)n3)CCC2)c(C)nn1C`, the INHIBITION is reported as -81.2%. For the molecule `COc1cccc2c1OCC(NC(=O)NCCc1ccccn1)C2` (stereo not drawn), the INHIBITION turned out to be 59.1%. As for `O=C(c1ccco1)N1C[C@@H]2CN(c3ccccn3)C[C@@H]2C1`, the INHIBITION is 5.04%. On to `CCO[C@@H]1C[C@H]2CN(Cc3ccc(C)o3)CCN2C1`, for which the INHIBITION is recorded as -37.9%. `Cc1nn(-c2ccccc2)cc1C(=O)N1CCCN2CCCC2C1` (stereo not drawn): the INHIBITION is 51.3%.

Take `Cc1nc(C)c2c(n1)CCN(C(=O)CC1CC1)CC2`: the INHIBITION is on record as 19.9%. Regarding `CCOCCN1C[C@H](c2cccc(OC)c2)[C@@H](N)C1`, the INHIBITION was 39.9%.

Regarding `Cn1cc(-c2nnn3c2COC(CNCc2ccccn2)C3)cn1` (stereo not drawn), the INHIBITION was found to be 46.3%.

Regarding `Cc1noc(C)c1CN1CCN(Cc2cccnc2)c2ncccc2C1`, the INHIBITION is 22.9%. As to `Cc1nn(C)c(N2CCOCC2)c1CNCc1cccnc1`, the INHIBITION is listed as 32.2%.

With `CC(O)CN(C(=O)NC1CC1)C(C)C` (stereo not drawn), the INHIBITION is given as 55.4%. With `Cc1cnc2n(c1=O)CC(C(=O)Nc1ccccc1Cl)CS2` (stereo not drawn), the INHIBITION is reported as -17%. The result for `CS(=O)(=O)N1C[C@H](C(=O)Nc2cccnc2)C[C@H]2OCC[C@H]21` reads 30.5%; that for `CC1(C(=O)N2CCOCC2)CN(C2CCCCC2)CCO1` (stereo not drawn), 56.8%. The result for `CO[C@H]1CCN(C(=O)c2ccsc2)[C@@H]2CN(CC3CC3)C[C@H]12` reads 0.112%; that for `COc1ccc(-c2cccc(CC3(C(=O)O)CCOCC3)c2)cc1`, 29.2%; that for `CCc1nc(C2CCCN(C(=O)c3cccc(C(N)=O)c3)C2)no1` (stereo not drawn), 19.5%.

On to `CS(=O)(=O)Nc1ccn(Cc2ccc(Cl)cc2)n1`, for which the INHIBITION amounted to 58.2%. On to `COc1cccc(OCCNS(C)(=O)=O)c1`, for which the INHIBITION is -0.614%.

With `Cc1cc(NCCC(=O)NC(C)C)nc(-c2ccncc2)n1`, the INHIBITION came out at -2.43%. As to `Cn1nc(C2CCN(C(=O)Cc3ccsc3)CC2)c2cccnc21`, the INHIBITION turned out to be 28%. Turning to `Cc1ccc(N(CCC#N)C(=O)CN2CCCC2c2ccsc2)cc1C` (stereo not drawn), the INHIBITION is -10.75%. In the case of `COCC(=O)N1CCC(c2cc3nc(C)cc(C(F)(F)F)n3n2)CC1`, the INHIBITION is reported as 20.15%. Turning to `Cc1noc(C)c1CN1CC[C@H]2[C@@H]1CCC(=O)N2CC1CCOCC1`, the INHIBITION came to 6.67%. Take `COc1ccccc1CN1C[C@@H]2COC[C@]2(COCc2ccncc2)C1`: the INHIBITION is recorded as 60.2%. For `Cc1c(CN2CCCC(C(=O)c3ccc(C(C)(C)C)cc3)C2)cnn1C` (stereo not drawn), the INHIBITION came to 89.4%. For the molecule `COCCNc1ccc(CNCc2cnc3nc(C)cc(C)n23)cc1`, the INHIBITION amounted to -45.7%. On to `COCCC1(CO)CCCN(C(=O)c2cc(=O)[nH]c(=O)[nH]2)C1` (stereo not drawn), for which the INHIBITION stood at 0.33%. Regarding `CC(C)CNC(=O)Nc1cccc(OCC#N)c1`, the INHIBITION is recorded as -8.4%. With `CN(Cc1cscn1)Cc1cc2c(cc1Br)OCO2`, the INHIBITION was 31.9%. The result for `O=C1N(CC2CC2)C(c2cncs2)NC12CCCC2` (stereo not drawn) reads 49%; that for `O=C(Cn1ccnc1)N(CCO)CCSc1ccc(Cl)cc1`, 9.41%. Take `COC(=O)c1ccc(Cn2nc(C)cc2C)cc1`: the INHIBITION is on record as -60.4%.

As to `CS(=O)(=O)NC1CCN(C(=O)NCc2ccccn2)CC1`, the INHIBITION is listed as -27.9%. In the case of `N#Cc1cccc(C(=O)NC2CCc3c(ccc(=O)n3CC3CC3)C2)c1` (stereo not drawn), the INHIBITION is on record as -19.2%. In the case of `O=S(=O)(NCC1CCOC1)N1CCc2ccccc2C1` (stereo not drawn), the INHIBITION was 27.5%.

In the case of `CN(CCc1nc(-c2cccc(Cl)c2)no1)CCn1cccn1`, the INHIBITION was determined as 12.6%. As for `CC1c2ncc(CN3CCN(C)CC3)n2CCN1Cc1cccnc1` (stereo not drawn), the INHIBITION was 34.8%.

With `CCn1cnnc1C1CCN(C(=O)c2cccc(N(C)C)c2)CC1`, the INHIBITION stood at 39.7%. Regarding `Cc1ccc(C(CNCc2cccnc2)N2CCOCC2)s1` (stereo not drawn), the INHIBITION was 42.3%. `CCn1ccnc1CN1CCN(Cc2ccc(C)o2)[C@@H]2CS(=O)(=O)C[C@@H]21`: the INHIBITION came out at 16.7%. As to `O=C(NCC(O)c1ccccc1)Nc1cccs1` (stereo not drawn), the INHIBITION is listed as -39.3%. `COc1cc(C(=O)NS(=O)(=O)c2cccc(C#N)c2)ccc1C`: the INHIBITION is 14.4%. For `CCC(CNc1ncnc2oc(C)nc12)Cc1ccccc1` (stereo not drawn), the INHIBITION came to 59.5%. Turning to `Cn1cc(CC2CCN(C(=O)NCc3cccc(C#N)c3)C2)cn1` (stereo not drawn), the INHIBITION worked out at 8.55%.
